Pf growth 96h = inhibits malaria parasite growth, 96 h. actives 6.9% (n = 320,000). Potency, µM (highest dose often 28.7 µM), for inactives: at the highest dose activity change, negative = inhibition, hits mostly inhibitors. P. falciparum luciferase reporter growth, 96 h
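96 h incubation, 37 C, 5% CO2, of luciferase-reporter P. falciparum-infected RBCs (2% hematocrit, 0.05% parasitemia final) with test compounds; endpoint luminescence.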
AMA1 RON2 block = AMA1-RON2 (P. falciparum) interaction inhibition. AlphaScreen AMA1-biotinylated RON2 peptide binding. Potency, µM (titrated, usually from 58.2 µM), for the others: at the highest dose activity change, negative = inhibition, actives largely listed as inhibitors. actives 0.2% (n = 360,000);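 also: 0% = vehicle wells and -100% = peptide control; nearly all actives have a fitted effect of over 45% in size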
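AMA1 (3D7) with his tag at 25 nM final met compounds first, then biotinylated RON2 peptide at 25 nM; detection used donor plus acceptor beads, 10 µg/mL apiece, read by AlphaScreen after 30 min at room temperature.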
Pf growth 48h = inhibits P. falciparum growth in the first generation, 48 h; P. falciparum luciferase growth in erythrocytes, 48 h; Potency, µM (titrated, usually from 28.7 µM), inactives show at the top dose activity change, negative = inhibition, usual class: inhibitors; actives 5.9% (n = 310,000); AID 504832
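In quantitative HTS format, infected erythrocytes bearing luciferase-reporter parasites were treated for a single generation at 37 C. Luminescence after adding detection reagent served as the growth measure.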
HCV inhibitor = HCV inhibition | Huh7.5.1 HCVcc-Cre infection, luciferase reporter, 44 h | Potency, µM (series often up to 41.8 µM), for inactives: at the highest dose activity change, negative = inhibition, usual class: inhibitors | actives 3.4% (n = 340,000) | AID 651820
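Luciferase read-out (15 sec integration) after a 15 min room-temperature substrate step quantifies HCVcc-Cre infection. Cells, 1,000 per well, had compound added 4 h post-plating, then virus at ~0.5 moi, and were cultured 44 h.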
Active calls of the source: *; i = inactive; ? = inconclusive; . = not tested or not shown; ! = not active in a repeat; [ ] = another dose, or the depositor's remark. The list is not random: actives were taken first. Their share in the collection is about 11%. Calls follow the shape of the dose curve; as a rule, active = well fitted curve in the direction sought with a large enough effect; inconclusive = small, poorly fitted or top-dose-only effect, or another doubt; inactive = no such curve, though single readings can be large; an effect the other way counts as inactive or inconclusive. Unless noted, % is scaled to controls: 0 for no effect and ±100 for the full control effect; potency is read from the fitted curve at half-maximal effect.

SMILES	Pf growth 96h	AMA1 RON2 block	Pf growth 48h	HCV inhibitor
COCCN(C(=O)COC(=O)c1cc2ccccc2cc1OC)c1c(N)n(Cc2ccccc2)c(=O)[nH]c1=O	?	11.1%	?	?
CCC(C(=O)NCCc1ccccc1OC)n1nc(C)c2c(C)n(-c3ccccc3)nc2c1=O (stereo unspecified)	11.7µM*	-3.1%	-17.0%	?
Clc1ccccc1-c1nc(-c2ccc(Br)o2)no1	?	7.6%	7.1%	?
CC(=O)N[C@@H](CC(=O)O)C(=O)O	20.7%	7.4%	-2.6%	0.0%
CC(C)=CCc1c([C@@H]2CCc3ccc(O)cc3O2)cc2c(c1O)OC(C)(C)C=C2	.	-10.4%	.	14.1µM*
CCN(CC)c1ccc(NC(=O)CCc2nnc3ccc(N4CCCC4)nn23)c(C)c1	?	-3.2%	11.7µM*	-17.8%
CCC1(C)Cc2nc(Cl)c(C#N)cc2CO1 (stereo unspecified)	15.9%	-3.9%	0.9%	3.8%
CCOc1ccc(/C=N/N2C(=O)C(CC(=O)Nc3ccc(F)cc3F)SC2=NC)cc1OC (stereo unspecified)	11.7µM*	7.3%	11.7µM*	-15.6%
Cc1ccc(NC2=NC3(CCCCC3)N=C(N)N2)c(C)c1	8.28µM*	-4.9%	?	5.4%
CCc1cccc(NC(=O)Cn2c(=O)oc3cc(S(=O)(=O)N4CCOCC4)ccc32)c1	?	-7.4%	.	?
CCOC(=O)c1c(C)n(CC(O)c2ccccc2)c2ccc(O)cc12 (stereo unspecified)	11.7µM*	-3.7%	11.7µM*	?
CCOc1ccccc1/C=C(/NC(=O)c1ccccc1)C(=O)N1CCCCC1	98.0%	-27.7%	?	-15.7%
CC(CCc1ccc(O)cc1)NCCc1ccc(O)c(O)c1 (stereo unspecified)	1.51µM*	?	?	?
Cc1noc(C)c1COC(=O)c1csc2c1CCC(C)C2 (stereo unspecified)	?	-8.3%	11.7µM*	?
O=C(Nc1ccccc1)Nc1ccc(Br)cc1F	0.37µM*	9.4%	101.3%	-10.1%
COC(=O)CCCC(=O)N1CCC(CCC(=O)NCc2ccc(F)cc2)CC1	14.7µM*	14.1%	-19.2%	9.4%
CCCOC(=O)c1ccc(-c2c(C)noc2-c2ccc(OC)cc2O)o1	.	-9.7%	0.738µM*	?
CCNC(=O)NC(=O)C(C)Sc1nc2ccccc2c(=O)n1-c1cccnc1 (stereo unspecified)	0.928µM*	5.0%	1.04µM*	12.2%
O=C(Cc1cccc2ccccc12)N/N=C/c1ccc(Sc2cccc3cccnc23)o1	6.57µM*	.	.	.
CSc1cccc(NC(=O)OC2CCCCCCCCCCC2)c1	?	7.4%	?	-4.1%
Cc1nonc1NC(=O)c1oc2ccc(F)cc2c1C	-16.2%	0.9%	4.5%	-7.4%
c1ccc(C(Cc2nc(-c3ccncc3)no2)c2ccccc2)cc1	-1.0%	1.3%	7.38µM*	7.94µM*
CC(=O)c1cccc(S(=O)(=O)N(Cc2cc3cc4c(cc3[nH]c2=O)OCCO4)CC2CCCO2)c1 (stereo unspecified)	13.1µM*	-17.4%	-14.2%	-0.4%
COc1ccc2cc(C(=O)/C=C/c3cc(OC)c(O)c(OC)c3)ccc2c1	?	-7.9%	?	?
N#CC1(c2ccccc2)CCN(S(=O)(=O)c2ccc(OC(F)(F)F)cc2)CC1	?	-4.3%	-25.9%	-20.4%
SMILES	Pf growth 96h	AMA1 RON2 block	Pf growth 48h	HCV inhibitor
COc1ccc(NC(=O)CCCn2cc([N+](=O)[O-])cn2)cc1	45.1%	-6.4%	-2.9%	4.8%
CC1(C)NC(=O)N(CC(O)COc2ccccc2C(=O)Nc2ccccc2)C1=O (stereo unspecified)	13.1µM*	8.7%	-9.7%	0.4%
CC1C/C(=C/c2ccncc2)C(=O)/C(=C/c2ccncc2)C1 (stereo unspecified)	-21.7%	-2.7%	?	?
O=C(COc1ccc(Cl)cc1)Nc1ccc2c(c1)nc1n2CCOC1	?	-6.6%	-20.6%	1.8%
COc1ccc(Cn2c(CCC(=O)Nc3ccc(C)cc3)nc3cccnc32)cc1	10.4µM*	-2.3%	.	-24.1%
CCn1c2ccc(OC)cc2c2nc3ccccc3nc21	i	54.7%	?	7.94µM*
CCNc1nc(NCC)n2c(SCC(=O)Nc3cccc(Cl)c3)nnc2n1	5.22µM*	-15.8%	11.7µM*	?
COc1ccc2[nH]c3c(c2c1)CCN1C(=O)C(CC(=O)NCc2cccc(C(F)(F)F)c2)C[C@H](C(=O)N2CCCCC2)[C@@]31C (stereo partly specified)	.	-28.3%	.	11.2µM*
CCCCN=CC1=C(O)C(C(=O)OC)C(C)(C)CC1=O (stereo unspecified)	4.3%	2.6%	25.8%	14.7%
CCOc1ccc(NC(=O)CN(C)C(=O)c2cc(C)on2)cc1OCC	?	0.7%	?	8.9%
O=C(Nc1ccccn1)c1cc(-c2cccnc2)nc2ccc(Br)cc12	2.8%	17.1%	3.7µM*	8.5%
CCN(C(=O)CSc1ccc(S(=O)(=O)N2CCOCC2)cn1)c1ccccc1	?	-1.5%	?	-8.2%
CCCCCNC(=O)c1[nH]c(C(F)(F)F)nc1-c1ccccc1	.	-17.8%	.	.
COc1ccc2c(c1)sc1nc(=O)ccn12	?	1.5%	42.2%	23.0%
COc1ccc(C(=O)N(NC(=O)Oc2ccccc2)C(C)(C)C)cc1	?	-4.0%	-7.6%	-9.8%
N#CC(C#N)=Cc1cn(-c2ncc(C(F)(F)F)cc2Cl)c2ccccc12	2.2%	-8.9%	-25.3%	15.0%
N=C(N)c1ccc(/C=C/c2ccc(C(=N)N)cc2O)cc1	0.0757µM*	-2.0%	1.07µM*	23.6%
CC(=O)Nc1sc2c(c1C(c1ccccn1)N1CCN(C)CC1)CCCC2 (stereo unspecified)	?	-13.1%	-25.1%	12.2%
O=[N+]([O-])c1ccc(/C=N/N=C/c2ccc([N+](=O)[O-])o2)o1	-4.7%	-19.3%	4.15µM*	4.47µM*
Cn1cccc1C(=O)NCc1ccc(S(N)(=O)=O)cc1	28.9%	19.9%	3.7%	8.2%
O=C(CSc1ccc2ccccc2c1)NC1CCCc2ccccc21 (stereo unspecified)	-22.7%	4.8%	1.1%	-0.8%
CC(=O)c1ccc(Oc2nc(-c3cccnc3)nc3ccccc23)cc1	-8.3%	-0.5%	?	11.2µM*
CCCN(CC(=O)Nc1ccccc1C)C(=O)CCCc1c[nH]c2ccccc12	?	17.0%	?	?
COc1cccc2sc(N3CCN(C(=O)c4ccco4)CC3)nc12	?	-14.6%	9.28µM*	-15.9%
COc1cc(/C=C2/CC/C(=C/c3ccc(O)c(OC)c3)C2=O)ccc1O	?	-20.4%	3.29µM*	12.6µM*
COc1cc(C(=O)NC(=S)Nc2ccc3[nH]c(=O)[nH]c3c2)cc(OC)c1OC	89.6%	8.9%	30.5%	23.1%
CCOc1ccc(OCC)c(NC(=O)CN2CCN(c3ccc(C)cc3C)CC2)c1	-7.9%	-6.1%	8.28µM*	-0.9%
CC1CCC2C(=O)N(c3ccc(S(=O)(=O)c4ccccc4)cc3)C(=O)C2C1 (stereo unspecified)	22.4%	6.9%	2.9%	32.2%
CCCCN1CCc2c([nH]c3ccccc23)C1=O	-6.1%	5.2%	84.0%	-5.6%
